{"source": "ChEMBL document CHEMBL1961873", "about": "“Compounds: GSK PKIS; Assays: Nanosyn kinase panel” (2012)"}
{"target": "Tyrosine-protein kinase Fyn (Homo sapiens) (UniProt P06241)", "sequence (P06241 2-537 limits assumed)": "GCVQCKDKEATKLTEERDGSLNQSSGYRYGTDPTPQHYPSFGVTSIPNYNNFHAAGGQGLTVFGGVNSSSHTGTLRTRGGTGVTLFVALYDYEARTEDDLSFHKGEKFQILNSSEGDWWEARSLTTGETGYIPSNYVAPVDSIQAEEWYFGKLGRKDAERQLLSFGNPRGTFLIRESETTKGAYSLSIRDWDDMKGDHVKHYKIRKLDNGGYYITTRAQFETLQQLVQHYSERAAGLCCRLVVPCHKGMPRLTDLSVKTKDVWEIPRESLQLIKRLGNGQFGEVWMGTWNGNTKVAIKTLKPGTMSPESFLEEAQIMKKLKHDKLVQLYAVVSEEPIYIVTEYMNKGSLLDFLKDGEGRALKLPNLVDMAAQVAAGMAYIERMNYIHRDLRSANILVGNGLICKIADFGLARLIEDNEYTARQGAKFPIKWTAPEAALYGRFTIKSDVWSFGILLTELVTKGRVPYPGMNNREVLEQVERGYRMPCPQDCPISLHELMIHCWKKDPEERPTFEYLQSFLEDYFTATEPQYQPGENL", "settings": "at 1 µM", "units": {"inhibition": "%"}}
{"molecule": "COc1ccc(-c2nn3ncccc3c2-c2ccnc(Nc3cccc(C(F)(F)F)c3)n2)cc1", "inhibition": 7.59}
{"molecule": "COc1cc(/C=N/Nc2ncnc3c2cnn3C(C)C)ccc1O", "inhibition": 40.2}
{"molecule": "Cc1ccc2c(-c3ccnc(Nc4cccc(C(F)(F)F)c4)n3)c(-c3ccccc3)nn2n1", "inhibition": 61}
{"molecule": "Cc1cc(-c2ccccn2)cc(C)c1/C=C/c1cncc(-c2nn[nH]n2)c1", "inhibition": 9.92}
{"molecule": "c1ccc(Cc2nc3ccc(Nc4ncnc5ccccc45)cc3[nH]2)cc1", "inhibition": 5.58}
{"molecule": "NS(=O)(=O)c1ccc(NC=C2C(=O)Nc3ccc4ncsc4c32)cc1", "inhibition": 26.5}
{"molecule": "Cc1ccc2c(c1)/C(=N/Nc1ccc(S(N)(=O)=O)cc1)C(=O)N2", "inhibition": 0.85}
{"molecule": "Nc1nccc(C#Cc2cncnc2Nc2ccc(OCc3cccc(F)c3)c(Cl)c2)n1", "inhibition": 2.19}
{"molecule": "CCCN1CCCC(c2ccc(Nc3nc(Nc4cc(F)ccc4C(N)=O)c4cc[nH]c4n3)c(OC)c2)C1", "note": "(centres undefined)", "inhibition": 16.1}
{"molecule": "O=C1Nc2ccc(-c3cccnc3)cc2C1=Cc1cc(Br)c(O)c(Br)c1", "inhibition": 10.5}
{"molecule": "ON=C1CCc2cc(-c3nc(C4CCNCC4)[nH]c3-c3ccncc3)ccc21", "inhibition": 0.87}
{"molecule": "Oc1cccc(-c2nc(-c3ccccc3)[nH]c2-c2ccncc2)c1", "inhibition": 17.9}
{"molecule": "Cc1ccc2c(-c3ccnc(Nc4ccc5c(c4)OCCO5)n3)c(-c3ccc(C(F)(F)F)cc3)nn2n1", "inhibition": 5.39}
{"molecule": "O=S(=O)(CCOCc1ccc(-c2ccc3ncnc(Nc4ccc(OCc5cccc(F)c5)c(Cl)c4)c3c2)o1)c1ccccc1", "inhibition": 0.6}
{"molecule": "COc1cc2ncnc(Nc3ccc4c(cnn4Cc4ccccc4)c3)c2cc1OC", "inhibition": 35.7}
{"molecule": "COC(=O)Nc1nc2cc(Oc3ccc(NC(=O)Nc4cccc(Br)c4)cc3)ccc2[nH]1", "inhibition": 9.52}
{"target": "Tyrosine-protein kinase HCK (Homo sapiens) (UniProt P08631)", "sequence (P08631 2-526 limits assumed)": "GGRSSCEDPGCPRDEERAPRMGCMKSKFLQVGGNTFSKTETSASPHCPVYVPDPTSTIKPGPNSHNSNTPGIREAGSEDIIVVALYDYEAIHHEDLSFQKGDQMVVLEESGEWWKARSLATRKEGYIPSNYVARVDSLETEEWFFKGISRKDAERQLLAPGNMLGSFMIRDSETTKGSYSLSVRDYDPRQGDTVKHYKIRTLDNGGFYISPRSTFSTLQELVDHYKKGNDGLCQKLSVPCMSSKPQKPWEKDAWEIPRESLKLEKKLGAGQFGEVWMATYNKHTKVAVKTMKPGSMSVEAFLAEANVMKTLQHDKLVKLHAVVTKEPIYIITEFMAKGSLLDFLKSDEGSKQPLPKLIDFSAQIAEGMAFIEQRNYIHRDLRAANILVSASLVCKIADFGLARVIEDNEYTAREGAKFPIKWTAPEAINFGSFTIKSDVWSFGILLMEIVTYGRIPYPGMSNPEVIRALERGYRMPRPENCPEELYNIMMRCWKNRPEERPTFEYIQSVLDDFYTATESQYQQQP", "settings": "at 0.1 µM", "units": {"inhibition": "%"}}
{"molecule": "N#Cc1cccc(Nc2nccc(-c3cnn4ncccc34)n2)c1", "inhibition": 7.16}
{"molecule": "Cc1cc(O)cc(C)c1/C=C/c1cncc(C(=O)N(C)C)c1", "inhibition": 4.54}
{"molecule": "CN(C)CCCn1c(-c2nonc2N)nc2cnccc21", "inhibition": 5.43}
{"molecule": "COc1cccc(-n2ncc3c(N/N=C/c4ccc(S(C)(=O)=O)cc4)ncnc32)c1", "inhibition": 17}
{"molecule": "COc1cc(Nc2nccc(-c3cnn4ncccc34)n2)cc(OC)c1", "inhibition": 5.71}
{"molecule": "NC(=O)c1cccc(Nc2nccc(Nc3cccc(F)c3)n2)c1", "inhibition": 3.16}
{"molecule": "NS(=O)(=O)c1ccc(Nc2cc(-c3cccc(O)c3)n[nH]2)cc1", "inhibition": 5.06}
{"molecule": "CC(C)c1ccc(Nc2nccc(-c3cnn4ncccc34)n2)cc1", "inhibition": 4}
{"molecule": "O=C1Nc2ccccc2/C1=C/Nc1ccc2[nH]c(=O)[nH]c2c1", "inhibition": 7.89}
{"molecule": "CN1CCN(C(=O)c2ccc(NC(=O)Nc3ccc(N(C)c4ccnc(Nc5ccc(CS(C)(=O)=O)cc5)n4)cc3)cc2)CC1", "inhibition": 3.98}
{"molecule": "CCn1c(-c2nonc2N)nc2c(C#CC(C)(C)O)nc(OCCNC)cc21", "inhibition": 5.42}
{"molecule": "COc1cccc(-n2ncc3c(N/N=C/c4ccc(C)cc4)ncnc32)c1", "inhibition": 7.32}
{"molecule": "NS(=O)(=O)c1cccc(Nc2cc(-c3ccc(F)cc3)n[nH]2)c1", "inhibition": 3.23}
{"molecule": "Cc1cc(Cl)cc2c1NC(=O)C2=NNc1ccc(S(N)(=O)=O)cc1", "inhibition": 2.49}
{"molecule": "CN(C)C(=O)O[C@@H]1CN[C@@H](C#Cc2cc3ncnc(Nc4ccc(OCc5cccc(F)c5)c(Cl)c4)c3s2)C1", "inhibition": 1.53}
{"molecule": "CN(C)c1cc2c(Nc3ccc4c(cnn4Cc4ccccc4)c3)ncnc2cn1", "inhibition": 7.12}
{"molecule": "CN(C)C(=O)O[C@H]1CN[C@H](C#Cc2cc3ncnc(Nc4ccc(OCc5cccc(F)c5)c(Cl)c4)c3s2)C1", "inhibition": 4.49}
{"molecule": "COc1ccc(-c2nn3ncccc3c2-c2ccnc(Nc3cccc(C(F)(F)F)c3)n2)cc1", "inhibition": 4.3}
{"molecule": "COc1cc(/C=N/Nc2ncnc3c2cnn3C(C)C)ccc1O", "inhibition": 7.16}
{"molecule": "Cc1ccc2c(-c3ccnc(Nc4cccc(C(F)(F)F)c4)n3)c(-c3ccccc3)nn2n1", "inhibition": 11.3}
{"molecule": "Cc1cc(-c2ccccn2)cc(C)c1/C=C/c1cncc(-c2nn[nH]n2)c1", "inhibition": 7.16}
{"molecule": "c1ccc(Cc2nc3ccc(Nc4ncnc5ccccc45)cc3[nH]2)cc1", "inhibition": 3.53}
{"molecule": "NS(=O)(=O)c1ccc(NC=C2C(=O)Nc3ccc4ncsc4c32)cc1", "inhibition": 12.2}
{"molecule": "Cc1ccc2c(c1)/C(=N/Nc1ccc(S(N)(=O)=O)cc1)C(=O)N2", "inhibition": 1.4}
{"molecule": "Nc1nccc(C#Cc2cncnc2Nc2ccc(OCc3cccc(F)c3)c(Cl)c2)n1", "inhibition": 5.32}
{"molecule": "CCCN1CCCC(c2ccc(Nc3nc(Nc4cc(F)ccc4C(N)=O)c4cc[nH]c4n3)c(OC)c2)C1", "note": "(centres undefined)", "inhibition": 7.06}
{"molecule": "O=C1Nc2ccc(-c3cccnc3)cc2C1=Cc1cc(Br)c(O)c(Br)c1", "inhibition": 3.63}
{"molecule": "ON=C1CCc2cc(-c3nc(C4CCNCC4)[nH]c3-c3ccncc3)ccc21", "inhibition": 0.2}
